Results as given in PubChem BioAssay AID1159580 (chemical genetic matrix, 2015).
About 2,000 (36%) of roughly 5,500 compounds were called active. Roughly 18% stayed inconclusive and do not appear here. Cut-off read from the data, not from the text of the source: active = normalized growth mostly below about 0.91 (no sharp cut-off); inconclusive = no clear call, values can overlap the other calls; inactive = mostly above about 0.92. This is one part of the list.

Experiment: chemical genetic growth profiling, strain panel (AID 1159580);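 note: tested at 20 µM; growth read once vehicle control cultures reached saturation at 30 °C; 1 = growth at the plate median or of vehicle wells; lower values mean less growth of the strain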
Conditions: growth OD

Measured: normalized growth

Cc1cc(C)c2c(-n3cccc3)c(C(=O)c3ccc(Cl)cc3)sc2n1
inactive: S. cerevisiae deletion strains, locus YAL013W, strain DEP1, hits give low values 0.996 | S. cerevisiae deletion strains, locus YBR229C, strain ROT2, hits give low values 1.01 | S. cerevisiae deletion strains, locus YCL061C, strain MRC1, hits give low values 1 | S. cerevisiae deletion strains, locus YDL101C, strain DUN1, hits give low values 0.979 | S. cerevisiae deletion strains, locus YDR150W, strain NUM1, hits give low values 0.9 | S. cerevisiae deletion strains, locus YEL061C, strain CIN8, hits give low values 1 | S. cerevisiae deletion strains, locus YGR078C, strain PAC10, hits give low values 1.01 | S. cerevisiae deletion strains, locus YGR229C, strain SMI1, hits give low values 0.99 | S. cerevisiae deletion strains, locus YHR030C, strain SLT2, hits give low values 0.884 | S. cerevisiae deletion strains, locus YHR087W, strain rtc3, hits give low values 0.98 | S. cerevisiae deletion strains, locus YJL187C, strain SWE1, hits give low values 1.01 | S. cerevisiae deletion strains, locus YJR043C, strain POL32, hits give low values 1.01 | S. cerevisiae deletion strains, locus YJR075W, strain HOC1, hits give low values 0.987 | S. cerevisiae deletion strains, locus YLR039C, strain RIC1, hits give low values 0.903 | S. cerevisiae deletion strains, locus YLR058C, strain SHM2 (second series), hits give low values 1.01 | S. cerevisiae deletion strains, locus YLR085C, strain ARP6, hits give low values 0.961 | S. cerevisiae deletion strains, locus YLR262C, strain YPT6, hits give low values 0.95 | S. cerevisiae deletion strains, locus YML094W, strain GIM5, hits give low values 0.935 | S. cerevisiae deletion strains, locus YMR219W, strain ESC1, hits give low values 1.01 | S. cerevisiae deletion strains, locus YMR263W, strain SAP30, hits give low values 0.997 | S. cerevisiae deletion strains, locus YMR307W, strain GAS1, hits give low values 0.891 | S. cerevisiae deletion strains, locus YNL153C, strain GIM3, hits give low values 0.984 | S. cerevisiae deletion strains, locus YNL298W, strain CLA4 (second series), hits give low values 0.984 | S. cerevisiae deletion strains, locus YNL322C, strain KRE1, hits give low values 0.997 | S. cerevisiae deletion strains, locus YNR030W, strain Alg12, hits give low values 0.95 | S. cerevisiae deletion strains, locus YPL055C, strain LGE1, hits give low values 0.957 | S. cerevisiae deletion strains, locus YPL241C, strain CIN2, hits give low values 1 | S. cerevisiae deletion strains, locus YPR135W, strain CTF4, hits give low values 0.893 | S. cerevisiae strains, strain wild type, hits give low values 0.986
